Measurements published in PubChem BioAssay (NCI).
About 79,000 compounds went through this panel and 15% of them were active in at least one assay; those are over-represented in the sample as a whole. A number with no mark means an inactive call. Calls of active or inactive are those of the source. Rule as the data show it: active = growth inhibition above about 70%; inactive = the rest.

Assays:
[1] = NCI Yeast Anticancer Drug Screen. Data for the rad50 strain (AID 155);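 also: 0% = growth of vehicle-only cultures of the same strain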; details: S. cerevisiae rad50 strain growth inhibition; at 50.0 µM; active compounds read high
How it was run: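 A DNA repair-deficient yeast mutant serves as the test organism; compound-induced growth inhibition is calculated against vehicle-treated cells.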

[2] = NCI Yeast Anticancer Drug Screen. Data for the mec2-1 strain (AID 157); details: S. cerevisiae mec2-1 strain, at 50.0 µM, active compounds read high
How it was run: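 mec2-1 yeast strain, carrying an alteration in DNA damage repair or cell cycle control, was exposed to compounds; growth inhibition was measured relative to vehicle-treated controls.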

[3] = NCI Yeast Anticancer Drug Screen. Data for the sgs1 mgt1 strain (AID 161);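 also: 0% = growth of cultures given vehicle only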; details: S. cerevisiae sgs1 mgt1 strain, at 50.0 µM, active compounds read high
How it was run: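 This yeast growth screen uses a strain with defined DNA-repair lesions; compound-treated growth is compared with vehicle-treated growth.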

[4] = NCI Yeast Anticancer Drug Screen. Data for the cln2 rad14 strain (AID 165);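 also: 0% = growth equal to vehicle treated cultures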; details: S. cerevisiae cln2 rad14 strain, at 50.0 µM, active compounds read high
How it was run: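 Yeast carrying cln2 and rad14 alterations (cell cycle control and DNA damage repair) were exposed to compounds. Growth inhibition was measured against vehicle-treated controls.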

[5] = NCI Yeast Anticancer Drug Screen. Data for the bub3 strain (AID 167); details: S. cerevisiae bub3 mutant strain, at 50.0 µM, active compounds read high
How it was run: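 Inhibition values come from growth of compound-treated mutant yeast normalised to vehicle-treated controls.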

[6] = NCI Yeast Anticancer Drug Screen. Data for the mlh1 rad18 strain (AID 175); details: S. cerevisiae mlh1 rad18 strain growth inhibition; at 50.0 µM; active compounds read high
How it was run: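 Growth inhibition of the yeast strain was measured after compound exposure and expressed relative to vehicle-treated controls. The strain carries defined defects in DNA damage repair.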

Row | SMILES | growth inhibition [1] | growth inhibition [2] | growth inhibition [3] | growth inhibition [4] | growth inhibition [5] | growth inhibition [6]
1 | c1ccc2cc3c(NC4=NCCO4)cccc3cc2c1 | -2.8% | 5.9% | -2.7% | 22.4% | 33.1% | 16.2%
2 | O=C(O)c1cc(/C=C/c2cc(O)ccc2O)ccc1O | -14.7% | -21.8% | -24.8% | -2.05% | -33.4% | -39.6%
3 | [O-][n+]1c(/C=C/c2cccc3ccccc23)cccc1/C=C/c1cccc2ccccc12 | -8.6% | 1% | 42.8% | 6.55% | 29.4% | 40.8%
4 | O=[N+]([O-])c1ccc(Sc2c3ccccc3nc3cc(Cl)ccc23)cc1 | -32.2% | -18.3% | -18.5% | 9.3% | -20.3% | -28.9%
5 | CCNOCc1ccccc1 | -4.35% | -11.7% | -11% | -18.1% | -0.45% | -9.95%
6 | COc1ccc2c(c1)C(N)CC2=O (stereo unspecified) | 14% | 7.7% | 0.75% | 8.75% | 1.75% | -12.9%
7 | COc1ccc(C(O)C(NCc2ccccc2)c2ccccc2)cc1 (stereo unspecified) | 7.75% | -7.3% | 13.2% | 11.8% | 2.55% | 23.9%
8 | CCOC(=O)c1ccc(-c2ccc(C(=O)OCC)cc2[N+](=O)[O-])c([N+](=O)[O-])c1 | 14.8% | 12.8% | 11.8% | 17% | 9.7% | 15%
9 | NCCNc1ncnc2ccccc12 | -13.1% | 16.1% | -1.75% | -11.6% | -1.35% | -5.2%
10 | CC(=O)OCC1OC(N=[N+]=[N-])C(OC(C)=O)C(OC(C)=O)C1OC1OC(COC(C)=O)C(OC(C)=O)C(OC(C)=O)C1OC(C)=O (stereo unspecified) | -19.1% | -29.9% | -16.2% | -0.35% | 5.55% | -17.1%
11 | CCCCc1[nH]nc(-c2n[nH]c(CCCC)c2C)c1C | 25.4% | 14.1% | 28.5% | 7.95% | 18.6% | 27.9%
12 | CNc1nc(C(F)(F)F)nc(Cl)c1N | 10% | 2.5% | 13.4% | -7.95% | 15.3% | 7.4%
13 | ClCC1OC1CCl (stereo unspecified) | 22.1% | 3.05% | 1.1% | -10.6% | 9.8% | 1.95%
14 | COc1ccc(/C=C2\N=C(c3cccc(Cl)c3)OC2=O)cc1OC | 14.6% | 4.25% | 18.2% | 12.2% | 6.3% | -7.85%
15 | Cc1ccc(N=CN(C)C)c(Cl)c1 | -4.5% | 0.8% | 4.6% | -16.8% | -7.4% | -23.1%
16 | CCCC[P+](CCCC)(CCCC)c1ccccc1 | -12.7% | 12.3% | -0.05% | -32.1% | -8.95% | -1.4%
17 | O=[N+]([O-])c1ccc(N=C(Nc2ccc([N+](=O)[O-])cc2)c2ccccc2)cc1 | 12.1% | -16.2% | -1.6% | -33.6% | -12.6% | -14.5%
18 | C/C(=C\c1ccccc1)C(=O)C1C(c2ccccc2)CC(=O)C(C)C1c1ccccc1 (stereo unspecified) | -3.65% | -11.7% | -27.3% | -36.5% | -0.5% | 2.35%
19 | CN=C1N[N+]2=CCCCC2S1 (stereo unspecified) | 17.8% | 3.35% | 19.7% | 0.75% | 2.4% | 13.3%
20 | Fc1ccc(C2SCc3nc4ccccc4n32)cc1F (stereo unspecified) | -49.9% | -1.3% | 24.3% | 1.25% | -13.8% | 18.6%
21 | CCCCCCC(=O)/C=C/c1ccccc1Cl | -12.2% | -29.6% | -1.35% | 10.3% | 15.1% | 10.1%

Row | SMILES | growth inhibition [1] | growth inhibition [2] | growth inhibition [3] | growth inhibition [4] | growth inhibition [5] | growth inhibition [6]
22 | CN(C)CC1CN(C)CC(CN(C)C)C1(O)C(C(=O)N(C)C)c1ccccc1 (stereo unspecified) | 75.2% (active) | 50% | 65.2% | 36.4% | 49.7% | 62.2%
23 | CC(=O)OCC1OC(n2nc(/C=C/c3ccco3)c(=O)n(-c3ccccc3)c2=S)C(OC(C)=O)C(OC(C)=O)C1OC(C)=O (stereo unspecified) | 57.5% | 14.8% | 61% | 29.4% | 16.4% | 56.4%
24 | O=c1c2ccccc2sc2nc(CCl)nn12 | 6.2% | 4.25% | 8.2% | 16.8% | 2.05% | 47.2%
25 | Cc1cc(Cl)c(Cl)cc1NC(=O)C(Br)C(Br)c1ccccc1 (stereo unspecified) | 75.8% (active) | 71.3% (active) | 74.3% (active) | 68.7% | 78.5% (active) | 82.2% (active)
26 | O/N=C(/CN1CCOCC1)c1ccccc1 | -7.25% | 7.9% | -0.25% | -20.9% | 8.4% | 0%
27 | COC(C)(C)C(Br)C(=O)OCC(=O)c1ccc(Br)cc1 (stereo unspecified) | 25.9% | -0.3% | 11% | 20.6% | 0.8% | 13.3%
28 | O=C(O)CCCCC1CCSS1 (stereo unspecified) | 32.2% | 15.8% | 46% | 20.1% | 25.5% | 20.9%
29 | COC1=CC(=O)[C@H]2[C@H](C)C(c3ccccc3)[C@@]2(C)C1=O (stereo partly specified) | -21.5% | -1.5% | -16.6% | 2.1% | -0.05% | -20.2%
30 | O=C(Nc1ccc(Br)cn1)c1sc2ccccc2c1Cl | 8.2% | -9.7% | 26.6% | 19.4% | 16.4% | 14.2%
31 | COc1ccccc1NC(=O)CC(=O)N1N=C(N(c2ccccc2)c2ccccc2)CC1c1ccccc1 (stereo unspecified) | 6.75% | -1.1% | -7.15% | 9.8% | 9.6% | 23.1%
32 | COc1ccc(C(=O)N/N=C/c2ccccc2Cl)cc1 | 1% | 0.45% | 19.1% | -10.6% | 19.4% | 18.4%
33 | OC1(C#CC2(O)CCCC2)CCCC1 | -8.9% | -11.9% | 15.4% | -8.05% | -1.2% | 23.9%
34 | C/C(CC(=O)Nc1cccc(Cl)c1C)=N\NC(=O)c1ccncc1 | 6.05% | -2.3% | -6.2% | -2% | -0.5% | 0.95%
35 | O=[N+]([O-])c1ccc(N/N=C(/c2ccc3ccccc3c2)c2ccccc2F)c([N+](=O)[O-])c1 | -9% | -4.6% | -12.2% | -12% | -1.85% | -13.6%
36 | O=C(O)c1ccc(Cl)c2ncccc12 | 5.3% | 1.25% | -1.3% | -28.2% | -9.75% | 13.2%
37 | O=C(NCCNCCO)N/N=C/c1ccccc1 | -0.2% | -34.4% | -15.9% | -7.75% | -39% | -0.65%
38 | CCNC(CCCC1CCCCC1)C(=O)O (stereo unspecified) | -0.9% | -18.4% | -3.5% | -27.2% | -18.5% | 4.7%
39 | CCOC(=O)CCCOc1ccccc1 | 24.4% | -2.95% | -9.55% | 7.6% | 16.1% | 19.7%
40 | CCCCCCCCCCC(CCCCCCCCCC)C1CCCC1 | -12.3% | 16.1% | 0.7% | -14.6% | -12.8% | -12.9%
41 | C/C(=N\NC(N)=S)c1cc(C)c(C)cc1C | 34.3% | 5.55% | 50% | 17.2% | -7.95% | 65.8%
